Screens from PubChem BioAssay.
Compounds with a hit are over-represented: about 6.2% of the library has one in this group of screens.
Gal4-VP16 FLuc: Gal4-VP16 reporter inhibition counter-screen; Drosophila S2 Gal4-VP16 UAS-luciferase, luminescence, 20 h; Potency, µM (top dose mostly 53.6 µM), without a hit: at the top dose activity, negative = inhibition, most hits filed as inhibitors; 310,000 compounds, 3.5% hits;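 also: Gal4-VP16 expression switched on by copper sulfate through the metallothionein promoter; nearly all actives have a fitted effect of over 50% in size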
KinaseGlo FLuc: counter-screen: inhibitors of Kinase-Glo firefly luciferase; Kinase-Glo luciferase, ATP luminescence, 8 min; Potency, µM (highest dose often 38.3 µM), inactives show at the highest dose activity change, negative = inhibition, actives largely listed as inhibitors; 200,000 compounds, 0.28% hits; AID 1379; also: nearly all actives have a fitted effect of over 60% in size
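Kinase-Glo luciferase light output from ATP and luciferin was measured with 10 uM ATP, within the enzyme's linear range. Buffer: 50 mM imidazole pH 7.2, 50 mM KCl, 7 mM MgCl2, 0.01% Tween 20, 0.05% BSA; luminescence read after 8 min at ambient temperature.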
RORg inh: ROR gamma (mouse) transcription inhibition. P51450. Drosophila S2 Gal4-RORgamma UAS-luciferase reporter, 20 h. Potency, µM (doses to about 53.6 µM), inactives show top-dose activity change, negative = inhibition, usual class: inhibitors. 310,000 compounds, 5.4% hits; also: nearly all actives have a fitted effect of over 60% in size
Target sequence (P51450 whole entry, looked up, the tested form may be a part): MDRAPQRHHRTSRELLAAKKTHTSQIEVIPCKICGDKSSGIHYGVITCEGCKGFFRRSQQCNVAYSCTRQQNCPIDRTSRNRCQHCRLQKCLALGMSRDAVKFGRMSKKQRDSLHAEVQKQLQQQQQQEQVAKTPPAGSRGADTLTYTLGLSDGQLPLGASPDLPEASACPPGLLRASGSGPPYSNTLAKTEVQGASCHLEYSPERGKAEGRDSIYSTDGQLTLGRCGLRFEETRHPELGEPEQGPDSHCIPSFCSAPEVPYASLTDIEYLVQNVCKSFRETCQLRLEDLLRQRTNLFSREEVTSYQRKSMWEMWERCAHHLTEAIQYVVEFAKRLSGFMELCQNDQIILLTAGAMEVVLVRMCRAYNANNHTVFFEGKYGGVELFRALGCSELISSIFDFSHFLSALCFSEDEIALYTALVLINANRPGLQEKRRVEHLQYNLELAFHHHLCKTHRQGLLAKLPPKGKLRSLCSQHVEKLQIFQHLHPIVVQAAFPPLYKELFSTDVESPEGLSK
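In this cell-based reporter format, copper sulfate (700 uM final) drives Gal4–ROR gamma fusion expression from a metallothionein promoter in Drosophila Schneider cells; compounds preincubated 1 hr, reporter read after 20 hr at ambient temperature.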
Active calls of the source: *; ? = inconclusive; · = not tested or not shown; [ ] = dose if it differs, or a comment. Calls follow the shape of the dose curve; as a rule, active = well fitted curve in the direction sought with a large enough effect; inconclusive = small, poorly fitted or top-dose-only effect, or another doubt; inactive = no such curve, though single readings can be large; an effect the other way counts as inactive or inconclusive. % is scaled to controls: 0 for no effect and ±100 for the full control effect; potency is read from the fitted curve at half-maximal effect.

SMILES	Gal4-VP16 FLuc	KinaseGlo FLuc	RORg inh
Cc1cccc([C@H]2[C@@H]3C=CCC[C@@]3(C)C(=O)N2Cc2ccccc2)c1	21%	1%[39.9 µM]	43%
COc1ccccc1N1CCN(C2CCCN(S(=O)(=O)c3ccccc3)C2)CC1 (stereo unspecified)	-1%	·	-1%
O=C(Nc1ccc2ccccc2n1)C1CCCCC1	-14%	·	7%
CC(=O)NC(=S)Nc1ccc(NC(=S)NC(=O)/C=C/c2ccco2)cc1	-16%	·	?
CC(=O)c1c(C)[nH]c(C2=NNC(=NC(C)(C)C)SC2)c1C	?	2%	?
COc1ccc(/C=N\NC(=O)CCN2CCN(c3ccccc3)CC2)cc1OC	-15%	-4%	11%
O=C(O)CCCCCN1C(=O)/C(=C\c2ccncc2)SC1=S	10µM*	-2%	13µM*
O=C(c1ccco1)N1CCC2(CCCN(c3cccc(-c4ccccc4)c3)C2)CC1	-3%	2%	29%
COc1ccc(N(CC(=O)N/N=C/c2cccnc2)S(=O)(=O)c2ccc(C)cc2)cc1OC	2%	·	3%
O=C(Nc1nnc(-c2ccco2)o1)c1ccc([N+](=O)[O-])s1	2.8µM*	3%	0.89µM*
CCOc1cc(/C=N/NC(=O)Cc2ccc(C(F)(F)F)cc2[N+](=O)[O-])c(Br)cc1OC	?	-2%	-23%
CCCC(=O)NC(=S)Nc1ccccc1C(F)(F)F	?	0%	7.9µM*
Cc1c(/C=N/NC(=O)C2(O)c3ccccc3-c3ccccc32)cnn1C	-16%	2%	-22%
COc1ccc(O[C@H]2C=C[C@@H](c3ccccc3)O[C@H]2CO/N=C2/[C@H]3O[C@@H]3[C@@H](O)[C@H]3[C@H]2CCn2c(=O)n(-c4ccccc4)c(=O)n23)cc1	-8%[10 µM]	·	-1%[10 µM]
CC1S/C(=N/N=C2CCCCC2)NC1=O (stereo unspecified)	?	2%	10µM*
CSCc1cc(N(C)c2ccccc2)nc(-c2ccccn2)n1	3.2µM*	·	0.56µM*
CCOC(=O)c1ccc(NC(=O)NCc2ccccc2)cc1	-14%	1%	?
COc1ccc(/C=N/NC(=O)c2ccncc2)cc1[N+](=O)[O-]	3%	3%	8%
COCCNC(=S)N/N=C/c1ccc(OCc2ccc(C(=O)OC)cc2)c(OC)c1	7.1µM*	1%	2.2µM*
CCC(CC)CN1CCN=C1N(C)C	4%	·	-2%
C=CCn1c(-c2c(C)nc3cc(C)ccn23)n[nH]c1=S	?	-4%	?
CCCS(=O)(=O)NCCc1csc(-c2ccc(OC)c(OC)c2)n1	-17%	·	0%
CC(=O)Nc1ccc(NC(=O)c2nc(S(=O)(=O)Cc3cccc(C)c3)ncc2Cl)cc1	5µM*	·	6.3µM*
CCOC(=O)C(=N/O)/C(C)=N/NC(=O)C(=O)Nc1ccc(Cl)cc1	20µM*	·	-44%
COc1cc(NC(=O)CSc2nc(C)cc(C)n2)cc(OC)c1OC	6%	-2%	1%
SMILES	Gal4-VP16 FLuc	KinaseGlo FLuc	RORg inh
COc1cc(OC)cc(-c2n[nH]c(=S)n2-c2ccc3c(c2)OCCO3)c1	3%	3%	0.35µM*
CC(C)(C)OC(=O)[C@H](Cc1ccccc1)NC(=O)c1nc[nH]c1C(=O)NC1CCN(C(=O)OC(C)(C)C)CC1	7.1µM*	·	5µM*
CCOC(=O)c1c(-c2ccccc2)nc2cc(C)ccn12	-8%	-6%	13µM*
O=S(=O)(Nc1ncccn1)c1ccc(NC(=S)Nc2ccccc2)cc1	3%	·	-20%
N#CCn1cnc2c(oc3ccccc32)c1=O	-6%	·	27%
CCNC(=S)Nc1cc(OCC)c(NC(=O)c2ccco2)cc1OCC	?	7%	16µM*
CC(C)(C)c1cc(NCCCn2ccnc2)n2ncc(-c3ccc(Cl)cc3)c2n1	0%	-1%	?
CC(C)OCCCn1c(=S)[nH]c2cc3c(cc2c1=O)OCO3	6.3µM*	0%	4µM*
COc1ccc(/C=N\NC(=O)c2ccccc2F)cc1COc1ccc(F)cc1	-8%	·	-28%
CCCCNC(=S)Nc1ccc(Cl)cc1	?	2%	7.1µM*
CC(C)(C)c1cc(O)c(C(C)(C)C)cc1O	-18%	1%	-32%
Cc1cc(NC(=O)CSc2nccn2-c2cccc(C)c2C)no1	1%	3%	-4%
CC(=O)Nc1ccc(S(=O)(=O)n2cnc3cc(C)c(C)cc32)cc1	11µM*	0%	3%
O=C(CCc1ccccc1)NC(NC(=S)Nc1cccc(Cl)c1)C(Cl)(Cl)Cl (stereo unspecified)	10%	1%	?
COc1ccc([C@H]2C(C#N)=C([S-])N[C@](C)(O)[C@@H]2[n+]2ccccc2)cc1	9%	·	0%
O=C(CCc1ccccc1)Nc1cccnc1	-4%	·	1%
CC(C)(C)NC(=S)NNC(=O)c1cccc(Br)c1	?	5%	4.5µM*
COc1cccc(C(=O)/C=C/Nc2ccc(S(=O)(=O)Nc3ccc(C(C)=O)cc3)cc2)c1	-18%	·	?
CC(C)[C@H](NC(=O)C1CCN(C(=O)[C@@H]2CCCN2)CC1)C(=O)NCc1ccc(F)cc1	-5%	·	-2%
O=C(Nc1ccc(S(=O)(=O)N2CCCCC2)cc1)C1CCCCC1	4%	·	14%
Cc1cc(/C=N/NC(=O)c2ccc(O)cc2)c(C)n1CC(C)C	-22%	·	7.9µM*
Cc1ccccc1OC(=O)C1C(c2ccccc2)C(C(=O)O)C1c1ccccc1 (stereo unspecified)	1%	-3%	25%
CCCNC(=O)N1N=C(c2ccc(N)cc2)c2cc3c(cc2C1C)OCO3 (stereo unspecified)	1%	·	26%
Cc1ccc(C2=NC3(CCCC3)NC2=S)cc1	7.9µM*	1%	2.5µM*
Cc1cc(C)nc(/N=C2/NC(=O)CS2)n1	-1%	-4%	4%
SMILES	Gal4-VP16 FLuc	KinaseGlo FLuc	RORg inh
COc1ccc(N(CC(=O)NCc2cccs2)S(=O)(=O)c2cccnc2)cc1	3%	-1%	-3%
Cc1cc(NC(=O)COC(=O)c2oc3c(ccc4ccccc43)c2C)no1	11µM*	-1%	?
COC(=O)/C=C/COc1ccccc1[N+](=O)[O-]	0%	-3%	-28%
CCOc1ccc(NC(=S)Nc2cc(OC)c(Cl)cc2OC)cc1	22µM*	-2%	10µM*
CCN(CC(=O)Nc1cccc(Br)c1)Cc1nc2ccccc2c(=O)[nH]1	7.1µM*	-5%	4µM*
CC(OC(=O)CNC(=O)c1ccc2ccccc2c1)C(=O)NC1CCCCC1C (stereo unspecified)	-9%	·	9%
O=C(N/N=C/c1cc([N+](=O)[O-])c(N2CCOCC2)cc1N1CCOCC1)c1cccnc1	-1%	0%	1%
COc1ccc(NC2=NC(=S)N(c3ccccc3C)C23CCCCC3)cc1	?	-1%	7.1µM*
Cc1ccc(Cl)cc1NS(=O)(=O)Cc1ccccc1	-8%	·	-2%
